Data on 13 molecules can be found in PubChem BioAssay (EPA / NIEHS).

Inconclusive results are not listed. Active and inactive are the calls of the source. The calls were made as follows, unless noted: active = hit-call score of the fitted dose curve at least 0.9, where 1 is the maximum; inactive = score below 0.9.

Assay [1] can be described thus: CCTE_Shafer_MEA_acute_spike_number: CCTE's Neural Acute Assay for Total Number of Spikes, Shafer Lab (AID 2284008).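 As to AC50: curve fitted for decrease in spike count so AC50 reflects inhibitors.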 The method in brief:
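Read-out is the total spike count over 40 min, expressed as percent change from each well's own pre-treatment baseline and fitted in the loss direction against DMSO. Rat cortical neurons were exposed at 0.03-40 uM on DIV 13 or 15.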

Assay [2] is described as follows: CCTE_Shafer_MEA_acute_burst_number: CCTE's Neural Acute Assay for Single-Electrode Bursts, Shafer Lab (AID 2284013). In outline:
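Rat cortical cultures, DIV 13/15; 40 min baseline, then 40 min with compound 0.03-40 uM, 37 C. Spikes: 300-5000 Hz band-pass, threshold 8x rms noise. Readout = % change in single-electrode bursts vs baseline, loss-of-signal fit.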

A short description of assay [3]: CCTE_Shafer_MEA_acute_per_burst_spike_number_mean: CCTE's Neural Acute Assay for Average Number of Spikes Per Burst, Shafer Lab (AID 2284015).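 Also: hits are decreases in mean spikes per burst versus baseline.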 The method in brief:
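Rat primary cortical neurons on 48-well MEAs (DIV 13 or 15) were treated with 0.03-40 uM compound at 37 C. Mean spikes per burst over 40 min were recorded before and after exposure and expressed as percent change from baseline, relative to DMSO.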

Assay [4] in a line: CCTE_Shafer_MEA_acute_interburst_interval_mean: CCTE's Neural Acute Assay for Mean Interburst Interval, Shafer Lab (AID 2284016).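 Also: percent change of mean interburst interval versus each well's own pre-dose baseline; curves fitted for decrease in interburst interval relative to DMSO.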 The method in brief:
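Rat primary cortical neurons on 48-well MEAs at DIV 13 or 15 were exposed acutely to 0.03-40 uM. Spikes detected at 8x rms noise, 37 C. Mean interburst interval from 40 min recordings expressed as percent change from 40 min pre-treatment baseline.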

Assay [5] in a line: CCTE_Shafer_MEA_acute_burst_percentage_mean: CCTE's Neural Acute Assay for Percentage of Spikes in a Burst, Shafer Lab (AID 2284017).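 As to AC50: curve fitted for loss of signal so potency reflects decreased burst percentage.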 The method in brief: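 Primary rat cortical neurons on 48-well MEA plates, treated on DIV 13 or 15 at 0.03-40 uM. Spikes detected at 8x rms noise at 37C; percent change from 40-min baseline to 40-min post-dose recording, fitted versus DMSO.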
Assay [6] in a line: CCTE_Shafer_MEA_acute_burst_percentage_std: CCTE's Neural Acute Assay for Standard Deviation of Burst Percentage, Shafer Lab (AID 2284018).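 Also: fitted in the negative direction so actives lower burst percentage SD.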 The method in brief: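 Primary rat cortical neurons on 16-electrode MEA wells were recorded 40 min at baseline (DIV 13 or 15), then 40 min after compound (0.03-40 uM), at 37 C. Well value is SD across electrodes of spikes-in-bursts/total spikes; endpoint is percent change, DMSO-referenced.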

Read-out in assay [7]: Monokine induced gamma interferon (MIG), CXCL9 (gene 4283)
As to the kind of experiment: BSK_KF3CT_MIG: BioMAP Diversity Plus: KF3CT Assay for Monokine induced gamma interferon (MIG) Biomarker Activity (AID 2284248). Particulars: primary human keratinocytes with fibroblasts. In outline: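 KF3CT system: keratinocyte/fibroblast co-culture, 24 h post-dose, MIG by ELISA; activity vs DMSO, positive fitting direction.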

Read-out in assay [8]: Plasminogen activator inhibitor-1 (PAI1), SERPINE1 (gene 5054)
As to the kind of experiment: BSK_KF3CT_PAI1: BioMAP Diversity Plus: KF3CT Assay for Plasminogen activator inhibitor-1 (PAI1) Biomarker Activity (AID 2284252). To be noted: primary human keratinocytes with fibroblasts. The method in brief:
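Human keratinocyte/foreskin fibroblast co-culture dosed for 24 h; PAI-1 measured by ELISA, fitted in positive direction against DMSO baseline. Parallel SRB total-protein staining (0.1% SRB, 560 nm) assesses overt cytotoxicity.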

Read-out in assay [9]: Interleukin-8 (IL8), CXCL8 (gene 3576)
As to the kind of experiment: BSK_KF3CT_IL8: BioMAP Diversity Plus: KF3CT Assay for Interleukin-8 (IL8) Biomarker Activity (AID 2284254). To be noted: primary human keratinocytes with fibroblasts. The method in brief: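 Chemicals were added to co-cultured human keratinocytes and foreskin fibroblasts, incubated 24 h, then IL-8 was quantified by ELISA. Cytotoxicity was tracked by sulforhodamine B total-protein staining in parallel cultures.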

Read-out in assay [10]: Interferon-inducible T-cell alpha chemoattractant (ITAC), CXCL11 (gene 6373)
As to the kind of experiment: BSK_BE3C_ITAC: BioMAP Diversity Plus: BE3C Assay for Interferon-inducible T-cell alpha chemoattractant (ITAC) Biomarker Activity (AID 2284279). Particulars: primary human bronchial epithelial cells. In outline: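 ELISA for I-TAC in primary human bronchial epithelial cultures 24 h post-treatment, fitted relative to DMSO baseline in positive direction. Cytotoxicity checked in parallel cultures by sulforhodamine B protein staining.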

Read-out in assay [11]: Interleukin-8 (IL8), CXCL8 (gene 3576)
Nature of the assay: BSK_BE3C_IL8: BioMAP Diversity Plus: BE3C Assay for Interleukin-8 (IL8) Biomarker Activity (AID 2284280). Particulars: primary human bronchial epithelial cells. The method in brief:
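ELISA read-out of IL-8 in human lung bronchial epithelial primary cell cultures, 24 h post-dosing; endpoint analysed as signal increase relative to DMSO baseline.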

Read-out in assay [12]: Plasminogen activator inhibitor-1 (PAI1), SERPINE1 (gene 5054)
Nature of the assay: BSK_CASM3C_PAI1: BioMAP Diversity Plus: CASM3C Assay for Plasminogen activator inhibitor-1 (PAI1) Biomarker Activity (AID 2284284).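 Also: PAI-1 protein level measured by ELISA 24 h after dosing.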 To be noted: primary human coronary artery smooth muscle cells.

Read-out in assay [13]: Intercellular Adhesion Molecule 1 (ICAM1), ICAM1 (gene 3383)
Nature of the assay: BSK_hDFCGF_ICAM1: BioMAP Diversity Plus: hDFCGF Assay for Intercellular Adhesion Molecule 1 (ICAM1) Biomarker Activity (AID 2284287). Particulars: primary human foreskin fibroblasts. The method in brief: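 Primary human foreskin fibroblasts (hDFCGF system) dosed with chemical; ICAM-1 quantified by ELISA at 24 h relative to DMSO. Parallel SRB total-protein staining to assess overt cytotoxicity.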

The target in assay [14] is Oxysterols receptor LXR-alpha (Homo sapiens) (UniProt Q13133). As to the kind of experiment: ATG_LXRa_TRANS: Attagene TRANS-FACTORIAL HepG2 Assay for human Liver X Receptor alpha (LXRa) (AID 2282980; active = hit-call score of the fitted dose curve at least 0.9, where 1 is the maximum). To be noted: HepG2 Attagene TRANS reporter, LXRa transactivation. In outline: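 Transfect HepG2 with GAL4-UAS multiplex reporter constructs (TRANS format, chimeric receptor-GAL4); treat 24 h; extract RNA, reverse-transcribe, PCR-amplify, FAM-label, HpaI-digest; resolve fragments by capillary electrophoresis. Upward response vs DMSO.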

The nature of assay [15]: ATG_M_32_TRANS: Attagene TRANS-FACTORIAL HepG2 Assay for M32 Transcription Factor (Internal Marker) (AID 2282984; active = hit-call score of the fitted dose curve at least 0.9, where 1 is the maximum;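 also: transcript level of a background control reporter unit measured by RT-PCR and capillary electrophoresis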). Particulars: HepG2 Attagene TRANS M32 internal marker reporter. In outline:
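Human hepatoma HepG2, transient MRTU transfection, 24 h treatment. RNA → RT-PCR → fluorescent primer extension → HpaI digest (2 h, 37 C) → CE. Positive-direction fit vs DMSO.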

The target in assay [16] is Nuclear receptor subfamily 4 group A member 2 (Homo sapiens) (UniProt P43354). Nature of the assay: ATG_NURR1_TRANS: Attagene TRANS-FACTORIAL HepG2 Assay for human Nuclear Receptor Related Protein 1 (NURR1) (AID 2282985; active = hit-call score of the fitted dose curve at least 0.9, where 1 is the maximum). To be noted: HepG2 Attagene TRANS reporter, mRNA readout. The method in brief: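 After 24 h chemical dosing, total RNA from transiently transfected HepG2 cells was reverse-transcribed and reporter cDNA PCR-amplified, FAM-labelled and analysed by capillary electrophoresis. Activity fitted in positive direction, DMSO as negative control.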

Assay [17] is described as follows: ATG_NF_kB_CIS: Attagene CIS-FACTORIAL HepG2 Assay for human Nuclear Factor Kappa B (NF-kB) (AID 2282991). Particulars: HepG2 Attagene cis-factorial NF-kB reporter mRNA; actives raise or lower the signal. The method in brief: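 HepG2 cells transfected with cis-promoter-driven reporter units, so endogenous transcription factor activity is measured. Reporter mRNA quantified 24 h after dosing by RT-PCR and capillary electrophoresis, with bidirectional fitting against DMSO.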

Assay [18] deals with Nuclear receptor subfamily 1 group I member 2 (Homo sapiens) (UniProt O75469). Nature of the assay: ATG_PXR_TRANS: Attagene TRANS-FACTORIAL HepG2 Assay for human Pregnane X Receptor (PXR) (AID 2283008; active = hit-call score of the fitted dose curve at least 0.9, where 1 is the maximum). In outline: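 HepG2 cells transiently transfected with GAL4-UAS reporter units and PXR-Gal4 chimera, exposed 24 h. Reporter mRNA quantified by RT-PCR, fluorescent labelling, HpaI digestion and capillary electrophoresis; gain of signal vs DMSO.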

Assay [19] can be described thus: ATG_GRE_CIS: Attagene CIS-FACTORIAL HepG2 Assay for human Glucocorticoid Response Elements (GRE) (AID 2282947). Particulars: HepG2 GRE cis-reporter, Attagene multiplex mRNA; actives raise or lower the signal. In outline:
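Following 24 h chemical exposure of transiently transfected HepG2 cells, total RNA was reverse-transcribed and reporter cDNA amplified, fluorescently labelled and sized by capillary electrophoresis. Signal gain or loss was fitted relative to DMSO vehicle.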

In assay [20] the target is Glucocorticoid receptor (Homo sapiens) (UniProt P04150). Nature of the assay: ATG_GR_TRANS: Attagene TRANS-FACTORIAL HepG2 Assay for human Glucocorticoid Receptor (GR) (AID 2282978; active = hit-call score of the fitted dose curve at least 0.9, where 1 is the maximum;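 also: activators score as hits since higher reporter transcript over DMSO is fitted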). To be noted: HepG2 Attagene TRANS GR reporter, mRNA transcription. In outline:
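HepG2 cells transiently transfected with GAL4-UAS reporter units and exogenous GR-Gal4 chimera, dosed 24 h. Reporter mRNA by RT-PCR, FAM labeling, HpaI digest and capillary electrophoresis; gain-of-signal fit versus DMSO.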

Glucocorticoid receptor (Homo sapiens), sequence (P04150 whole entry, looked up, the tested form may be a part): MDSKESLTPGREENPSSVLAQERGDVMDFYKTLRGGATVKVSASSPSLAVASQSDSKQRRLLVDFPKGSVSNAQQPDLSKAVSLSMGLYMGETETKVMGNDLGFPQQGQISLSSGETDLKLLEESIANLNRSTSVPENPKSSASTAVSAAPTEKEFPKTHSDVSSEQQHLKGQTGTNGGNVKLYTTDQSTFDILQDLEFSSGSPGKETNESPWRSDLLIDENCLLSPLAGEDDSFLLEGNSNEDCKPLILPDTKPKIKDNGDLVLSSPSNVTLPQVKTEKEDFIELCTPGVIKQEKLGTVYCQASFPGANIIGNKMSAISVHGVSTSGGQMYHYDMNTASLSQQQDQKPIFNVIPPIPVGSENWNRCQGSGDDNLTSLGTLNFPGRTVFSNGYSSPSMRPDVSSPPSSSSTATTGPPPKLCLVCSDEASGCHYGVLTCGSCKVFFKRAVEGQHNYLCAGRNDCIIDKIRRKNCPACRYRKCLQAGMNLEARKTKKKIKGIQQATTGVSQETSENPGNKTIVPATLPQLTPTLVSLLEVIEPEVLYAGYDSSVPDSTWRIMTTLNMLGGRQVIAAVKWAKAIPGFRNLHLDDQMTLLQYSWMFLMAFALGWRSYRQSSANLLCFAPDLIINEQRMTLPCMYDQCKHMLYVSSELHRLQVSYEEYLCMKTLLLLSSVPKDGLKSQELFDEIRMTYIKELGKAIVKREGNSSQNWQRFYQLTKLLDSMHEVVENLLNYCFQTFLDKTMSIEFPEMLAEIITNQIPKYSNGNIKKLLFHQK
Nuclear receptor subfamily 4 group A member 2 (Homo sapiens), sequence (P43354 whole entry, looked up): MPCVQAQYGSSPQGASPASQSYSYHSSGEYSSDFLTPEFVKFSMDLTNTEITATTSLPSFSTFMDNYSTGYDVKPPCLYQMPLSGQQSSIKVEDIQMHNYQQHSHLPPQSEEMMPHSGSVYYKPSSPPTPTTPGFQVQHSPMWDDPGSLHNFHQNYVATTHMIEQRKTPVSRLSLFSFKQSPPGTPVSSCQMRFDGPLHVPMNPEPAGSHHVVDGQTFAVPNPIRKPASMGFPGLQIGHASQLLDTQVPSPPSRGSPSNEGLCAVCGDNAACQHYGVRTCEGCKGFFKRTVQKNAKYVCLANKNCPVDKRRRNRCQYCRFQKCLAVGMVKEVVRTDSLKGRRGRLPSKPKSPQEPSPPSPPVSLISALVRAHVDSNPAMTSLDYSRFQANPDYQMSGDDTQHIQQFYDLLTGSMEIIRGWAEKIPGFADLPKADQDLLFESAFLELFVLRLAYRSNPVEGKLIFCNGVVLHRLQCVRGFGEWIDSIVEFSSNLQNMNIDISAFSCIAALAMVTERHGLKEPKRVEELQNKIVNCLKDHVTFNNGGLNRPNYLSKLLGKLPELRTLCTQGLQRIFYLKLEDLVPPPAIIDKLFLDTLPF
Oxysterols receptor LXR-alpha (Homo sapiens), sequence (Q13133 whole entry, looked up, the tested form may be a part): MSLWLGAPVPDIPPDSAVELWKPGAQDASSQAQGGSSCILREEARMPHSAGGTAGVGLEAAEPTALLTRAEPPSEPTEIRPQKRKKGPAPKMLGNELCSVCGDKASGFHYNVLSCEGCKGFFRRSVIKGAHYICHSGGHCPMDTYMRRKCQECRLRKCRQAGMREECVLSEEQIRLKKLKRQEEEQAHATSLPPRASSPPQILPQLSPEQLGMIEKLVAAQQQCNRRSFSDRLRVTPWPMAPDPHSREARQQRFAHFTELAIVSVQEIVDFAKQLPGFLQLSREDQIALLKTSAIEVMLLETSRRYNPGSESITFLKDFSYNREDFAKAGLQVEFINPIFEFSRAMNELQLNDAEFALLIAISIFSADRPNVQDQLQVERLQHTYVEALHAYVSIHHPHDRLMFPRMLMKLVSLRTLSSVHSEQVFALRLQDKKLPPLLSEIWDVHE
Nuclear receptor subfamily 1 group I member 2 (Homo sapiens), sequence (O75469 whole entry, looked up, the tested form may be a part): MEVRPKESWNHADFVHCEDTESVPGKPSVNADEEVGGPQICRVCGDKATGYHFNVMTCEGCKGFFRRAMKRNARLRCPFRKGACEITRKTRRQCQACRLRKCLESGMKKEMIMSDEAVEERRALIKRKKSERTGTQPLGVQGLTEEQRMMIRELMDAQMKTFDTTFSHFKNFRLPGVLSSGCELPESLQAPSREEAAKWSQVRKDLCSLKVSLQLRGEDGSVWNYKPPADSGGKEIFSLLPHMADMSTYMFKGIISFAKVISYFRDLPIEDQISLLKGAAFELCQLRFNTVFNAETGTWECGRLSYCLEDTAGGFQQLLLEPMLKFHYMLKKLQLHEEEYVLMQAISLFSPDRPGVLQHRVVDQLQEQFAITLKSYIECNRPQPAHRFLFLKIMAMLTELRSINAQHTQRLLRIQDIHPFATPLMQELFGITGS

As usually defined, the AC50 is the concentration at which the activity in the assay is half-maximal. In the case of `COc1cc(CNC(=O)CCCC/C=C/C(C)C)ccc1O`, the call in assay [1], in assay [2], in [3], in assay [4], in [7] and in [8] was inactive. Besides, the outcome in [9], in [10], in assay [11], in assay [12] and in [13] was inactive. The figures for the AC50 in assay [5] and in assay [6] were 4.25 µM (active) and 8.5 µM (active), respectively.

Regarding `CN(C)N=Nc1ccccc1`, the outcome in assay [14], in assay [15], in assay [16], in assay [17] and in [18] was inactive.

Regarding `COc1ccc2ccccc2c1`, the outcome in assay [19], in assay [20], in assay [14] and in assay [15] was inactive.

For `CCO[Si](CCCN)(OCC)OCC`, the molecule was classed as inactive in assay [19], in assay [20], in assay [14], in [16] and in [17].

As to `CCCc1c(OCCCCc2nn[nH]n2)ccc(C(C)=O)c1O`, the molecule was classed as inactive in assay [19], in assay [20], in [14], in [15], in assay [17] and in [18]. Also, the AC50 in [16] was 50.4 µM (active).

For the molecule `O=C(C1CCCCC1)N1CC(=O)N2CCc3ccccc3C2C1` (stereo unspecified), the result in assay [19], in assay [20], in assay [16] and in assay [17] was inactive. Further, the AC50 in assay [18] was 8.4 µM (active).

For the molecule `CC[N+](CC)(CC(=O)Nc1c(C)cccc1C)Cc1ccccc1`, the outcome in assay [14], in assay [15], in [16] and in assay [18] was inactive.

For `CCCCC(CC)COC(=O)C=Cc1ccc(OC)cc1` (stereo unspecified), the result in assay [7], in assay [8], in assay [9], in assay [10], in assay [11] and in assay [12] was inactive. Also, the result in [13] was inactive.

Take `O=C(O)/C=C\C(=O)O`: the molecule was called inactive in assay [19], in assay [20], in assay [15], in assay [16] and in assay [17].

For `COc1ccc(C(=O)c2ccccc2O)c(O)c1`, the figures for the AC50 in [1] and in [2] were 0.0215 µM (active) and 0.003 µM (active), respectively. For the same molecule, the result in assay [3], in [4], in assay [5], in assay [6], in [7] and in assay [8] was inactive. The result in assay [9], in assay [10], in assay [11], in assay [12] and in assay [13] was inactive.

For `CC[N+](CC)(CC(=O)Nc1c(C)cccc1C)Cc1ccccc1` (tested in a mixture with another compound), the molecule was classed as inactive in assay [18], in assay [2], in assay [3], in assay [4], in assay [6] and in assay [7]. Also, the outcome in assay [8], in assay [9], in assay [10], in assay [11], in assay [12] and in assay [13] was inactive. The AC50 in assay [1] is 0.256 µM (active); in assay [5] it was 2.13 µM (active).

Turning to `C1CN(CCOCCN2CCOCC2)CCO1`, the molecule was called inactive in assay [1], in assay [2], in assay [3], in [4], in assay [5] and in assay [6]. Moreover, the result in assay [7], in assay [8], in assay [9], in assay [10], in [11] and in [12] was inactive. The result in assay [13] was inactive.

`CNCCC(Oc1ccc(C(F)(F)F)cc1)c1ccccc1` (stereo unspecified): the AC50 in [1] was 0.877 µM (active); in assay [2], 0.693 µM (active); in assay [5], 7.59 µM (active); in assay [6], 5.91 µM (active). Also, the result in [3] and in assay [4] was inactive.
